High-throughput results deposited in PubChem by The Scripps Research Institute Molecular Screening Center.
Sampled rows, rich in hits. Any-hit rate of the full collection: about 3.3%.
ABHD5-PLIN5 inh = ABHD5-PLIN5 interaction inhibitors, primary screen, cell lysate, split luciferase complementation, luminescence. Perilipin-5 (Homo sapiens) + 1-acylglycerol-3-phosphate O-acyltransferase ABHD5 (Homo …. Split G. princeps luciferase complementation, 4 h. inhibition, % at 4 µM. hit rate 0.78% among 360,000. AID 602281, 2012;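 active = inhibition above the mean inhibition across every tested compound plus 3 SD, cut at about 22% in these data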;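 also: 0% = DMSO only wells and the 100% control is not disclosed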
Target sequence (Q00G26 whole entry, looked up): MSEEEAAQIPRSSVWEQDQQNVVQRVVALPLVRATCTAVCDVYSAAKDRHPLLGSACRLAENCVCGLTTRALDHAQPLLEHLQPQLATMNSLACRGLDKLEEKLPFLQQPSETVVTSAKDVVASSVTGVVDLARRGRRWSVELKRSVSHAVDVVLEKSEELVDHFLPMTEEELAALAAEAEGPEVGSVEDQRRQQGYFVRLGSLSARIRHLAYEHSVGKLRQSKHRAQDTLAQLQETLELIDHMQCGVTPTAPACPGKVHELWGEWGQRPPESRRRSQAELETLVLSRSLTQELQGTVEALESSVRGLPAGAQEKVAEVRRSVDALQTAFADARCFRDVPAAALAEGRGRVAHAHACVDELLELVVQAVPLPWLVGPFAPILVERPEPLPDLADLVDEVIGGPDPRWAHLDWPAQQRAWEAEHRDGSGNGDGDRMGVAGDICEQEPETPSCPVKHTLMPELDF
Target sequence (Q8WTS1 whole entry, looked up): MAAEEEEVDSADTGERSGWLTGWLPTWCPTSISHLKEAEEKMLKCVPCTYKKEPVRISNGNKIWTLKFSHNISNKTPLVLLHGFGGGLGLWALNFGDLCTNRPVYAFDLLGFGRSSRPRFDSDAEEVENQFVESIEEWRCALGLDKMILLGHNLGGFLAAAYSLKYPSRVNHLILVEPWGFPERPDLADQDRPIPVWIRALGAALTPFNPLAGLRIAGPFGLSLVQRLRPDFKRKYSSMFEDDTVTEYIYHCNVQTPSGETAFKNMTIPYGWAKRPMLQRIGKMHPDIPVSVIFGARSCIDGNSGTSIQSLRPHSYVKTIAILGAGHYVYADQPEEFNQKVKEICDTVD
TLR9-MyD88 block = inhibitors of TLR9-MyD88 association in cells, primary screen, cell-based, CHO, BLA complementation, fluorescence | hit rate 0.21% among 340,000 | AID 504734, 2011 | inhibition, % at 4.98 µM | CCF4 FRET ratio;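 active = inhibition above the mean over all tested compounds plus 3 SD, cut at about 21% in these data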;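 also: 0% = DMSO only wells and 100% = clavulanate BLA inhibitor control wells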
PRMT1 FP inh = PRMT1 methyltransferase inhibitors, primary screen, biochemical, fluorescence polarization; recombinant PRMT1, activity-based probe fluorescence polarization; inhibition, % at 2.79 µM; hit rate 1.3% among 370,000;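 active = inhibition above about 21% made by adding two undisclosed values, limit read from the data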
NOD2 RIPK2 PPI = NOD2-RIPK2 binding disruptors in cells, primary screen, fluorescence, CHO cells, BLA complementation | Receptor-interacting serine/threonine-protein kinase 2 (Homo sapiens), O43353 | CCF4 ratio | inhibition, % at 4.98 µM | hit rate 0.38% among 360,000; in the data active = inhibition above about 21%;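 also: 0% = vehicle only and 100% = reference blocker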
TLR4 MyD88 comp = inhibitors of TLR4-MyD88 association in cells, primary screen, cell-based, HeLa CL3-4, BLA complementation, FRET ratio | HeLa CL3-4 TLR4/MyD88 BLA complementation | inhibition, % at 8.4 µM | hit rate 0.18% among 200,000 | AID 861, 2007; in the data active = inhibition above about 25%;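 also: 0% = vehicle and 100% = reference inhibitor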
rCAG RNA binder = binders of r(CAG) RNA repeats, primary screen, biochemical, fluorescence | AID 651821, 2012 | hit rate 1.3% among 370,000 | r(CAG) RNA repeat, TO-PRO-1 dye displacement fluorescence | inhibition, % at 3 µM;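 active = inhibition above the plate cutoff, the mean of all test compounds on that plate plus 3 SD, cut at about 35% in these data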;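 also: 0% = DMSO alone and 100% = 100 µM mitoxantrone as full dye displacement; higher means more dye released from RNA so lower well fluorescence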
PRMT1 confirm = PRMT1 methyltransferase inhibitors, confirmation, biochemical, fluorescence polarization, triplicate; inhibition, % at 2.79 µM; hit rate 42% among 3,300; recombinant His-PRMT1, activity-based probe fluorescence polarization; shares compounds with PRMT1 FP inh; AID 687036, 2013;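 active = mean inhibition across replicates above the hit cutoff derived for the earlier primary screen, cut at about 22% in these data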
Starred values were filed as active, the others as inactive.

Screening CCOC(=O)C(=CNc1cc(C)nn1-c1ccc(Cl)cc1)C(=O)OCC returned ABHD5-PLIN5 inh -1, TLR9-MyD88 block -1, PRMT1 FP inh 2, NOD2 RIPK2 PPI -7, TLR4 MyD88 comp -5 and rCAG RNA binder -5.
For COc1ccc(S(=O)(=O)N2CCOC2CNC(=O)C(=O)NCc2ccc3c(c2)OCO3)cc1 (stereo not given) the results were ABHD5-PLIN5 inh -6, TLR9-MyD88 block -11, PRMT1 FP inh -1, NOD2 RIPK2 PPI 8 and rCAG RNA binder 2.
For COc1ccc(N2C(=O)CC(Sc3n[nH]c(-c4ccccc4)n3)C2=O)cc1 (stereo not given) the results were ABHD5-PLIN5 inh 7, TLR9-MyD88 block 4, PRMT1 FP inh 30*, NOD2 RIPK2 PPI 3, rCAG RNA binder 4 and PRMT1 confirm 75*.
For Cc1ccccc1C(=O)N1CCC(C(=O)N(CC(C)C)c2c(N)n(Cc3ccccc3)c(=O)[nH]c2=O)CC1 the results were ABHD5-PLIN5 inh -9, TLR9-MyD88 block 7, PRMT1 FP inh -2, NOD2 RIPK2 PPI 6 and rCAG RNA binder -2.
For S=c1nc(-c2cc(Cl)ccc2Cl)[nH][nH]1 the results were ABHD5-PLIN5 inh -6, TLR9-MyD88 block 3, PRMT1 FP inh 56*, NOD2 RIPK2 PPI -6, TLR4 MyD88 comp 4, rCAG RNA binder 27 and PRMT1 confirm 47*.
For Cc1cc(C)n(CCNC(=O)[C@H]2O[C@@H](n3ccc(=O)[nH]c3=O)[C@H](O)[C@@H]2O)n1 the results were ABHD5-PLIN5 inh -3, PRMT1 FP inh 3, NOD2 RIPK2 PPI -10 and rCAG RNA binder -1.
`CC[n+]1c(C)sc2cc(C)ccc21` gave ABHD5-PLIN5 inh -5, TLR9-MyD88 block 4, PRMT1 FP inh 74*, NOD2 RIPK2 PPI -4, TLR4 MyD88 comp 8, rCAG RNA binder 3 and PRMT1 confirm 16.
Screening Cc1c(Cl)cnn1CC(=O)NC1C(=O)N2C(C(=O)O)=C(CSc3nnnn3C)CSC12 (stereo not given) returned ABHD5-PLIN5 inh 9, TLR9-MyD88 block -6, PRMT1 FP inh 62*, NOD2 RIPK2 PPI 5, TLR4 MyD88 comp -17, rCAG RNA binder 19 and PRMT1 confirm 35*.
For Cc1cccc2nc(CSCc3ccco3)cn12 the results were ABHD5-PLIN5 inh -5, TLR9-MyD88 block -9, PRMT1 FP inh 27*, NOD2 RIPK2 PPI 6, TLR4 MyD88 comp 1, rCAG RNA binder 8 and PRMT1 confirm 15.
Screening CC1(C)Cc2c(c(N3CCOCC3)nc3sc(C(=O)Nc4ccccc4)c(N)c23)CO1 returned ABHD5-PLIN5 inh -3, TLR9-MyD88 block -5, PRMT1 FP inh 27*, NOD2 RIPK2 PPI -6, rCAG RNA binder 14 and PRMT1 confirm 23*.
Screening Cc1ccc(/C=N/NC(=O)NC2CCCCC2)o1 returned ABHD5-PLIN5 inh 4, TLR9-MyD88 block -16, PRMT1 FP inh 3, NOD2 RIPK2 PPI 2, TLR4 MyD88 comp -3 and rCAG RNA binder 0.
Screening CCO[C@@H]1OC(C(=O)N2CCN(C)CC2)=C[C@H](C(C)(C)C)[C@H]1CCCO returned TLR4 MyD88 comp 0.
O=C(CNc1nnnn1-c1ccccc1)N1CCCC1 was read as PRMT1 FP inh 3 and rCAG RNA binder -1.
CCNc1sc(C(=O)c2cccs2)c(N)c1C#N was read as ABHD5-PLIN5 inh 6, TLR9-MyD88 block 12, PRMT1 FP inh 29*, NOD2 RIPK2 PPI -1, TLR4 MyD88 comp 17, rCAG RNA binder 2 and PRMT1 confirm 11.
For CC1=CC(=O)C(C2CCCCC2)=C/C1=N\OS(=O)(=O)c1ccccc1 the results were PRMT1 FP inh 51* and PRMT1 confirm 13.
For O=C(c1ccccc1)c1ccc(O)cc1O the results were ABHD5-PLIN5 inh -1, TLR9-MyD88 block -1, PRMT1 FP inh 73*, NOD2 RIPK2 PPI -9, TLR4 MyD88 comp -14, rCAG RNA binder -196 and PRMT1 confirm 42*.
`Cc1ccc(S(=O)(=O)N2CCSC2C(=O)O)cc1` (stereo not given) gave ABHD5-PLIN5 inh 1, TLR9-MyD88 block -4, PRMT1 FP inh 0, NOD2 RIPK2 PPI 1, TLR4 MyD88 comp -8 and rCAG RNA binder -3.
`Cc1cc2nc(-c3ccc(SCC(=O)NC(C)C)nc3)[nH]c2cc1C` gave TLR4 MyD88 comp -7.
Screening CCCn1c(N)c(N(CCOC)C(=O)c2cc(Cl)nc3ccccc23)c(=O)[nH]c1=O returned ABHD5-PLIN5 inh -1, TLR9-MyD88 block -3, PRMT1 FP inh 0, NOD2 RIPK2 PPI 3 and rCAG RNA binder 2.
Screening OCc1cc(Br)ccc1OCc1nc2ccccc2s1 returned ABHD5-PLIN5 inh -7, TLR9-MyD88 block -3 and NOD2 RIPK2 PPI -4.
O=C(Nc1nc2cc3c(cc2s1)OCCO3)c1ccncc1 was read as ABHD5-PLIN5 inh -3, TLR9-MyD88 block -1, PRMT1 FP inh -2, NOD2 RIPK2 PPI 2, TLR4 MyD88 comp -8 and rCAG RNA binder 6.
For C#CCNC(=O)c1cc(-c2ccccc2)sc1N the results were ABHD5-PLIN5 inh -20, PRMT1 FP inh 27*, NOD2 RIPK2 PPI -15, rCAG RNA binder 9 and PRMT1 confirm -3.
Screening Cc1ccc2sc(C)[n+](CCO)c2c1 returned ABHD5-PLIN5 inh -13, TLR9-MyD88 block 10, PRMT1 FP inh 58*, NOD2 RIPK2 PPI 2, TLR4 MyD88 comp 1, rCAG RNA binder -3 and PRMT1 confirm 33*.
`Cc1cccc(Nc2nc(OCC#N)nc(N(C)C)n2)c1` gave ABHD5-PLIN5 inh 6, TLR9-MyD88 block 3, PRMT1 FP inh -2, NOD2 RIPK2 PPI 6 and rCAG RNA binder 2.
For O=[N+]([O-])c1ccccc1-c1ccc(C(=S)N2CCCC2)o1 the results were ABHD5-PLIN5 inh -35, TLR9-MyD88 block -6, PRMT1 FP inh 39*, NOD2 RIPK2 PPI -6, TLR4 MyD88 comp -4, rCAG RNA binder 12 and PRMT1 confirm 8.
Screening CC(=O)Nc1ccc(S(=O)(=O)NCC(=O)NNC(=O)COc2ccccc2Cl)cc1 returned ABHD5-PLIN5 inh -5, TLR9-MyD88 block 2, PRMT1 FP inh 25*, NOD2 RIPK2 PPI -2, rCAG RNA binder 3 and PRMT1 confirm 22*.
